The structures appear in SMILES notation.

Assay [1] concerns the target T1, Tyrosine-protein kinase receptor TYRO3 (Homo sapiens) (UniProt Q06418).
T1 sequence (whole entry): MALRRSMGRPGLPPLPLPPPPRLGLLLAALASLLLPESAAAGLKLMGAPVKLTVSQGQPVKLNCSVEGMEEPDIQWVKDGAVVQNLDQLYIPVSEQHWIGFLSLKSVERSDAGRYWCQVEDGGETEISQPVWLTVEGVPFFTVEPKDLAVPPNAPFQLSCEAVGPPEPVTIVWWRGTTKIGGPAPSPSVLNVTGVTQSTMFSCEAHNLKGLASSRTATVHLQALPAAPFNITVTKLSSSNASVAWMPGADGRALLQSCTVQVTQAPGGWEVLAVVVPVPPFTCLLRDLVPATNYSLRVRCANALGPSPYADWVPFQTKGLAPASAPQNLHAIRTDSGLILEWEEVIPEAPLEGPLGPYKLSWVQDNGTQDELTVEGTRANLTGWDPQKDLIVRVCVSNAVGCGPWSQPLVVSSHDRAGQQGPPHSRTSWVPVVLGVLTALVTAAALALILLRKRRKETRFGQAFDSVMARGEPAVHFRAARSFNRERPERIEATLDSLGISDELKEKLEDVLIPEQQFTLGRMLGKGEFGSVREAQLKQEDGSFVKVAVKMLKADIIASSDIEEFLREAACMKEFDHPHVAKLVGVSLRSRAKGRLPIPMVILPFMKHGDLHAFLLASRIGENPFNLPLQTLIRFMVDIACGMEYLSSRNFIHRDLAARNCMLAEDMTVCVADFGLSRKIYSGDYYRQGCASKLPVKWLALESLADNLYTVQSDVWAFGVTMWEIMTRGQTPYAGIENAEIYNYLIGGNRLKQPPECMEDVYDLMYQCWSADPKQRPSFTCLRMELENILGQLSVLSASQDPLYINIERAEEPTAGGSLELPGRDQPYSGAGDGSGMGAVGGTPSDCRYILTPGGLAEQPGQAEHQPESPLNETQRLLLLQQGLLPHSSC
The following applies: at 1 µM.

Assay [2] has as its target Tyrosine-protein kinase Yes (Homo sapiens) (UniProt P07947). The following applies: at 0.1 µM.
For assay [3] the target is unchanged. Conditions: at 1 µM.
In assay [4] the target is T2, Tyrosine-protein kinase ZAP-70 (Homo sapiens) (UniProt P43403).
T2 sequence (whole entry): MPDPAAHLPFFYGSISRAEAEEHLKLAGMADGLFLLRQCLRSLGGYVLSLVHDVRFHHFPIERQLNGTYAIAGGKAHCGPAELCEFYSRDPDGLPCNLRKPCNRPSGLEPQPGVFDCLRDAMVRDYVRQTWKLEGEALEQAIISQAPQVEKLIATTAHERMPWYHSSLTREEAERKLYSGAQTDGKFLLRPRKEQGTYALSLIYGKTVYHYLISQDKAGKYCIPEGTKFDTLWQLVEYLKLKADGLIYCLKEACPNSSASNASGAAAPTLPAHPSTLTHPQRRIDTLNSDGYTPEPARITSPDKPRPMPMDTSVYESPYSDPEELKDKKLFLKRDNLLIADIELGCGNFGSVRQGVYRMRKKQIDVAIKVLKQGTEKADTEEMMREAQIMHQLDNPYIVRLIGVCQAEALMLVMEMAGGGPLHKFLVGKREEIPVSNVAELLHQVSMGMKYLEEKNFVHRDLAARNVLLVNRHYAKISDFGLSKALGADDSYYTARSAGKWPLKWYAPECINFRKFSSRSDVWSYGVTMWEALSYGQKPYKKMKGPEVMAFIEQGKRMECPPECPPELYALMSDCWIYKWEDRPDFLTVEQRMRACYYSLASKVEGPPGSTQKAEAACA
Conditions: at 0.1 µM.

Assay [5] addresses T2, Tyrosine-protein kinase ZAP-70 (Homo sapiens). The following applies: at 1 µM.
Assay [6] deals with Serine/threonine-protein kinase B-raf (Homo sapiens) (UniProt P15056). The following applies: at 0.1 µM.
Assay [7] has the same target. Conditions: at 1 µM.
Assay [8] has as its system Serine/threonine-protein kinase B-raf (Homo sapiens), P15056 [V600E]. Conditions: at 0.1 µM.
Assay [9] has the same test system. Conditions: at 1 µM.
For assay [10], the target named is RAF proto-oncogene serine/threonine-protein kinase (Homo sapiens) (UniProt P04049). Conditions: at 0.1 µM.
Assay [11] shares this target. The following applies: at 1 µM.
Assay [12] concerns the target T3, Interleukin-1 receptor-associated kinase 4 (Homo sapiens) (UniProt Q9NWZ3).
T3 sequence (whole entry): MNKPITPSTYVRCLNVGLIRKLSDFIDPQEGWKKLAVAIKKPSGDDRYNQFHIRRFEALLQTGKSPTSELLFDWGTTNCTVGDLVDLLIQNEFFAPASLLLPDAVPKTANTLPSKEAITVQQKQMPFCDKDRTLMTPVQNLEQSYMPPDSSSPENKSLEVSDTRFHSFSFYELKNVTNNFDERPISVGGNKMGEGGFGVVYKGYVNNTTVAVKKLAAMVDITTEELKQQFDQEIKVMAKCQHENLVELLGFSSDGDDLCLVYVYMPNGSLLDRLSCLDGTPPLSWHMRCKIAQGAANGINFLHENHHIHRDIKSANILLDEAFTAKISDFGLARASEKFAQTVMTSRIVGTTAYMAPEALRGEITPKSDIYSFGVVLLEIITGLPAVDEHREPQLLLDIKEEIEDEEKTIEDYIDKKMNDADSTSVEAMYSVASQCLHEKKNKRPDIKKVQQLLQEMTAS
The following applies: at 0.1 µM.

The target of assay [13] is T3, Interleukin-1 receptor-associated kinase 4 (Homo sapiens). Conditions: at 1 µM.
Assay [14] addresses Leucine-rich repeat serine/threonine-protein kinase 2 (Homo sapiens) (UniProt Q5S007). Conditions: at 0.1 µM.
The target is the same in assay [15]. The following applies: at 1 µM.
For assay [16], the system named is Leucine-rich repeat serine/threonine-protein kinase 2 (Homo sapiens), Q5S007 [G2019S]. Conditions: at 0.1 µM.
The test system is the same in assay [17]. Conditions: at 1 µM.

Sequence of RAF proto-oncogene serine/threonine-protein kinase (Homo sapiens) (P04049 whole entry): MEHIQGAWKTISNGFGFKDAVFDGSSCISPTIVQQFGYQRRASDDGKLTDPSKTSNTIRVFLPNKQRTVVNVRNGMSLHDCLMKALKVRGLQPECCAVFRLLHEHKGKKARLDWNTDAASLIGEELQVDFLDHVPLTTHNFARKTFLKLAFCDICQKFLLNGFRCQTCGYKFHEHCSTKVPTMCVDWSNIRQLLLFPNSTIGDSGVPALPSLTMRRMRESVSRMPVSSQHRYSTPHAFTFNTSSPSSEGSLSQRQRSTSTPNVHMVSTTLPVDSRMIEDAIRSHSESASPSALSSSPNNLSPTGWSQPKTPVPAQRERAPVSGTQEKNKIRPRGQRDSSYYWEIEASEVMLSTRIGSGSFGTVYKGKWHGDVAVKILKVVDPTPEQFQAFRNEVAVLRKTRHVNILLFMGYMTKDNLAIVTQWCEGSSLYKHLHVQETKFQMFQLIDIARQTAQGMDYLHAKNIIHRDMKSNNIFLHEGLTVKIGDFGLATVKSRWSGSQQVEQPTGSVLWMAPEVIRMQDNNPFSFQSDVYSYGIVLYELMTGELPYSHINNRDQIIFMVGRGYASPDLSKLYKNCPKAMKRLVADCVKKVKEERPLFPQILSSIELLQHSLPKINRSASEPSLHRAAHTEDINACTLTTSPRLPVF
Sequence of Tyrosine-protein kinase Yes (Homo sapiens) (P07947 2-543 limits assumed): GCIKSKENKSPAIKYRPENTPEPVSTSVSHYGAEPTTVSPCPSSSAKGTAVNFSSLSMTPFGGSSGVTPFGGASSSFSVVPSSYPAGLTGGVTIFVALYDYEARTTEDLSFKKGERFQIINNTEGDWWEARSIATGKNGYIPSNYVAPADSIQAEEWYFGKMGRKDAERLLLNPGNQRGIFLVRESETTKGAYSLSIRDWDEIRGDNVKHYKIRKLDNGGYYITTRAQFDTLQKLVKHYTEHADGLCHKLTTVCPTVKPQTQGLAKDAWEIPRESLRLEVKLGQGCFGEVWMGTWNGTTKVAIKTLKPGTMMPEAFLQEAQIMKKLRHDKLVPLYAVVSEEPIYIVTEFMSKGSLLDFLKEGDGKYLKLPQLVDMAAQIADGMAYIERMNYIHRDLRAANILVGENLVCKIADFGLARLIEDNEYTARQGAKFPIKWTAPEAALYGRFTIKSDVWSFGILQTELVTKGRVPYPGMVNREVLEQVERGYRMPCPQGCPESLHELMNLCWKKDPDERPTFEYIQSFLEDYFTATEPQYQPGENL
Sequence of Serine/threonine-protein kinase B-raf (Homo sapiens) (P15056 whole entry): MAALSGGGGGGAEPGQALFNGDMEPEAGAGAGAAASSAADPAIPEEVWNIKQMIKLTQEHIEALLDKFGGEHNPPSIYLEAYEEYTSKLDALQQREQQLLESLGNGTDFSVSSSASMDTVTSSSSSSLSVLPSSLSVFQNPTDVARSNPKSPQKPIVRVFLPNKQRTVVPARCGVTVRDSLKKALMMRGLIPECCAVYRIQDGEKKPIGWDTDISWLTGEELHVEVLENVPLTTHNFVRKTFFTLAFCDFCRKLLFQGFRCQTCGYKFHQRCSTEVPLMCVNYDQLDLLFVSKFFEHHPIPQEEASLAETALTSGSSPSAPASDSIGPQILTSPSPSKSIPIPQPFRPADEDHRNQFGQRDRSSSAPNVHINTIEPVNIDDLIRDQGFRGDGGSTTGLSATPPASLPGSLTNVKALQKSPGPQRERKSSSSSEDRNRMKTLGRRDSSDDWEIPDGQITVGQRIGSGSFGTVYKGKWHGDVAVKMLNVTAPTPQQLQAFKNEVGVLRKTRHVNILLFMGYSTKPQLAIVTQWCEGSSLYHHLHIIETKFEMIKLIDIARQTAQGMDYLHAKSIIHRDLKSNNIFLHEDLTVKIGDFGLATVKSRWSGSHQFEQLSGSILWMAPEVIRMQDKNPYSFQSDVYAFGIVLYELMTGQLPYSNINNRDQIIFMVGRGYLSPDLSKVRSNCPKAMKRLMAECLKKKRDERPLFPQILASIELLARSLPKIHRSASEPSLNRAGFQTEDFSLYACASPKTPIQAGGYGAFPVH
Sequence of Leucine-rich repeat serine/threonine-protein kinase 2 (Homo sapiens), Q5S007 [G2019S] (Q5S007 whole entry G2019S): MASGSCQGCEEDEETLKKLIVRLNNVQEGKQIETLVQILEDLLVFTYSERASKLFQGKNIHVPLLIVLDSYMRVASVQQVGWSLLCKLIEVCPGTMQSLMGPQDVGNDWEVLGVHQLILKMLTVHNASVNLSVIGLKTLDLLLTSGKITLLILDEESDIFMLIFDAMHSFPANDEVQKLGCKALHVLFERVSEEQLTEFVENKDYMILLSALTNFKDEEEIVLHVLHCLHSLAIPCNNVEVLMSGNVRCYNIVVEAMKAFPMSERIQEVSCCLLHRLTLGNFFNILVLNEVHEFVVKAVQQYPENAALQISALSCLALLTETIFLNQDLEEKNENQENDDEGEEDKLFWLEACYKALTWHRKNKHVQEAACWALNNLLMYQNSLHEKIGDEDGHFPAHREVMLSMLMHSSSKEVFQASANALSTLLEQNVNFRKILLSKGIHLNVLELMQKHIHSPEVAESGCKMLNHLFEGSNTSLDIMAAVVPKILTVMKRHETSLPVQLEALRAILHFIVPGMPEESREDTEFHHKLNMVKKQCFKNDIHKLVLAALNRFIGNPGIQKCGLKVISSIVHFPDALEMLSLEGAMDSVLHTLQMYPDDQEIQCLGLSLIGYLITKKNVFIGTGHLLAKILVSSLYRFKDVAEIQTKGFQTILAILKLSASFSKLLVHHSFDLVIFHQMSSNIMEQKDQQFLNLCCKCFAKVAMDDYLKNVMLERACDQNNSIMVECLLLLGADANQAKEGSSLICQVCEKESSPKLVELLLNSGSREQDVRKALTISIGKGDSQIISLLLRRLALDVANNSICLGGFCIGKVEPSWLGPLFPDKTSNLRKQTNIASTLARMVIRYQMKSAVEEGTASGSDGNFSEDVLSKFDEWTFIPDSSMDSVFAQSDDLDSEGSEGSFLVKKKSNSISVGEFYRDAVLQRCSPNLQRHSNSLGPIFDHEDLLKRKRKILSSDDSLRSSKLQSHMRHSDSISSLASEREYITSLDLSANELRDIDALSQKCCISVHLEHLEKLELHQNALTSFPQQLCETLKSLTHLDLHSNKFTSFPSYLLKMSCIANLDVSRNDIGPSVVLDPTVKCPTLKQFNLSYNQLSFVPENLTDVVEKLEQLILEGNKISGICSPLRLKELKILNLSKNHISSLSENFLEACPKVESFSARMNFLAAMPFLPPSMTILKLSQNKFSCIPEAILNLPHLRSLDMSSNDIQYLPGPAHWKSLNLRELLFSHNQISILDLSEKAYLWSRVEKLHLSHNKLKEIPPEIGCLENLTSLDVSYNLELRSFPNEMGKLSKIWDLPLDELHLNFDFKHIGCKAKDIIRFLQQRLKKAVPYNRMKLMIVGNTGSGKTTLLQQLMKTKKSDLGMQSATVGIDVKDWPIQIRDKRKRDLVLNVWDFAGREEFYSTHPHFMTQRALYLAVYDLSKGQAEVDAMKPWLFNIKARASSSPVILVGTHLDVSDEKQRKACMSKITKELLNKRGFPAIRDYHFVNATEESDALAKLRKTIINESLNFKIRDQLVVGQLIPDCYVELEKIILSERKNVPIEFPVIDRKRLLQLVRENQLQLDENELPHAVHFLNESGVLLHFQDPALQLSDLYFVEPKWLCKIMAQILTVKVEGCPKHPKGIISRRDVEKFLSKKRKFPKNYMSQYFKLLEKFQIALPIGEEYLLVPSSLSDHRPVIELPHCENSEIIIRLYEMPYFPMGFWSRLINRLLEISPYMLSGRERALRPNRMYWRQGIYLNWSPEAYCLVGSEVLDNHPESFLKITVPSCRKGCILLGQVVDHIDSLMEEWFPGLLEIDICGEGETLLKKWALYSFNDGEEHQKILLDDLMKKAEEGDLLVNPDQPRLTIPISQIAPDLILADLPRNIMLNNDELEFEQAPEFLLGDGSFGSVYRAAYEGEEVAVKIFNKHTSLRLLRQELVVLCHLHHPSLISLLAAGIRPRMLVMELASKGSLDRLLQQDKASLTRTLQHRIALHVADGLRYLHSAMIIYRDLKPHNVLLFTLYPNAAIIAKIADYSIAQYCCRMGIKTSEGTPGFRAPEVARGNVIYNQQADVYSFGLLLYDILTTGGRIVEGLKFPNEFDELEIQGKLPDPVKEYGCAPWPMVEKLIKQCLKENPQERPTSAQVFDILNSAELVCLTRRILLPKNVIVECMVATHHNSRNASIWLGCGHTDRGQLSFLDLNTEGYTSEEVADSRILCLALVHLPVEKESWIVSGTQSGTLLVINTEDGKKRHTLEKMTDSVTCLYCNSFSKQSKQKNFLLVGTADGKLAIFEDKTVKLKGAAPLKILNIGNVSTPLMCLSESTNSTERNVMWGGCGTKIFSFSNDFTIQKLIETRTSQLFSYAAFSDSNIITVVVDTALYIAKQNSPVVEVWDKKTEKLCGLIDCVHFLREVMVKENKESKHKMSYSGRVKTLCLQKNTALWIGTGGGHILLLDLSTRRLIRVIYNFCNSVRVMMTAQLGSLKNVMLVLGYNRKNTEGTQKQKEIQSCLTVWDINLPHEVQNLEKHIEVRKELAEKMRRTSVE
Sequence of Leucine-rich repeat serine/threonine-protein kinase 2 (Homo sapiens) (Q5S007 whole entry): as the sequence (Q5S007 whole entry G2019S) above, with S2019G counted along it
Sequence of Serine/threonine-protein kinase B-raf (Homo sapiens), P15056 [V600E] (P15056 whole entry V600E): as the sequence (P15056 whole entry) above, with V600E counted along it

Consider `O=C(O[C@H]1CN[C@H](C#Cc2cc3ncnc(Nc4ccc(Cc5ccccc5)cc4)c3s2)C1)N1CCOCC1`, for which the inhibition was 0.43% in assay [1]; 7.04% in assay [2]; 38.8% in assay [3]; -0.2% in assay [4]; 2.04% in assay [5]; 3.95% in assay [6]. For the same compound, the inhibition in assay [7] was 4.23%; in assay [8] it was 3.02%; in assay [9], 3.28%; in assay [10] it was -1.64%; in assay [11] it was 0.23%; in assay [12], -0.04%. Also, the inhibition was -0.2% in [13]; 1.27% in assay [14]; 2.6% in assay [15]; 2.35% in assay [16]; 3.96% in assay [17].

For the compound `Nc1nc(-c2cccc(Cl)c2)c(-c2ccc3ncccc3n2)s1`, the inhibition was 5.98% in assay [1]; 4.06% in [2]; 18.4% in assay [3]; 4.31% in assay [4]; 3.94% in assay [5]; 7.17% in assay [6]. Also, the inhibition is 9.65% in assay [7]; 7.28% in assay [8]; 8.63% in assay [9]; -1.17% in assay [10]; -0.32% in assay [11]; 3.86% in assay [12]. The inhibition in assay [13] turned out to be 2.05%; in assay [14], 3.53%; in assay [15] it was 7.21%; in assay [16] it was 6.96%; in assay [17], 9.35%.

For `Cc1cccc(Nc2ncc(-c3ccccc3)o2)c1`, the inhibition in assay [1] was 4.61%; in assay [2] it was 0.94%; in [3] it was 11.3%; in [4], 1.66%; in [5] it was 1.24%; in assay [6], 2.32%. For the same compound, the inhibition was 6.08% in assay [7]; 3.58% in assay [8]; 3.05% in assay [9]; 0.64% in assay [10]; -2.34% in assay [11]; 1.25% in assay [12]. In addition, the inhibition in [13] is 1.27%; in assay [14], 1.6%; in [15], 7.74%; in assay [16], 5.32%; in [17] it was 11.8%.

On to `COC(=O)c1sc(-n2cnc3cc(OC)c(OC)cc32)cc1OCc1ccccc1C(F)(F)F`, for which the inhibition was 2.68% in assay [1]; 6.36% in assay [2]; 27% in assay [3]; 1.17% in [4]; 2.18% in assay [5]; 6.09% in assay [6]. For the same compound, the inhibition is 8.51% in assay [7]; 6.02% in [8]; 6.69% in assay [9]; 3.34% in [10]; 3.19% in assay [11]; -0.1% in assay [12]. In addition, the inhibition in assay [13] is 1.88%; in [14], 4.15%; in assay [15] it was 10.7%; in assay [16] it was 4.24%; in [17] it was 19.4%.

On to `NC(=O)c1sc(-n2cnc3ccc(C(F)(F)F)cc32)cc1OCc1ccccc1Br`, for which the inhibition in [1] came to 2.95%; in [2] it was 2.93%; in [3] it was 6.95%; in assay [4], 2.64%; in [5], 2.31%; in [6], 6.14%. Moreover, the inhibition in assay [7] was 7.4%; in assay [8] it was 5.99%; in [9], 6.42%; in assay [10], -1.07%; in [11], -3.37%; in assay [12], 0.72%. The inhibition in assay [13] was found to be 1.61%; in [14], 1.61%; in [15], 6.09%; in assay [16], 2.3%; in assay [17], 12.8%.

As for `COc1ccc(-c2oc3ncnc(N)c3c2-c2ccc(NC(=O)Nc3cc(C(F)(F)F)ccc3F)cc2)cc1`, the inhibition turned out to be 49.4% in assay [1]; 15.7% in assay [2]; 80.1% in assay [3]; 0.23% in [4]; 4.77% in [5]; 6.96% in [6]. For the same compound, the inhibition was 19.6% in assay [7]; 8.1% in assay [8]; 23.9% in [9]; 2.02% in assay [10]; 5.86% in assay [11]; -1.07% in assay [12]. Also, the inhibition was determined as 2.91% in assay [13]; 6.22% in assay [14]; 15% in [15]; 5.81% in [16]; 16.8% in assay [17].

As to `COc1ccc(-c2cc(-c3c[nH]nc3-c3ccccn3)ccn2)cc1`, the inhibition in assay [1] is 4.46%; in assay [2], 3.5%; in assay [3] it was 7.41%; in assay [4] it was 1.69%; in assay [5], 2.09%; in [6], 7.54%. For the same compound, the inhibition was 6.98% in [7]; 7.82% in assay [8]; 6.42% in assay [9]; 0.24% in [10]; 0.07% in assay [11]; -2.78% in assay [12]. In addition, the inhibition in [13] was determined as 2.03%; in assay [14], 2.47%; in assay [15], 7.04%; in assay [16] it was 4.82%; in assay [17] it was 7.48%.

Consider `COc1cc(Nc2nccc(Nc3ccc4c(C)n[nH]c4c3)n2)cc(OC)c1OC`, for which the inhibition came to 27.9% in assay [1]; 28.4% in assay [2]; 70.7% in assay [3]; 9.11% in assay [4]; 32.7% in assay [5]; 1.16% in [6]. Also, the inhibition in assay [7] was 9.2%; in assay [8], 2.09%; in [9] it was 7%; in assay [10], -7.99%; in assay [11], -9.69%; in assay [12] it was -1.6%. Also, the inhibition in assay [13] is 6.36%; in [14], 9.84%; in assay [15], 17.6%; in [16] it was 10.8%; in [17], 43.7%.

Values taken from ChEMBL document CHEMBL1961873, “Compounds: GSK PKIS; Assays: Nanosyn kinase panel” (2012).
